# Assay outcomes: PubChem BioAssay, National Center for Advancing Translational Sciences (NCATS)
# Lassa entry inh: Lassa virus entry inhibition | hit rate 1.2% among 300,000 | AID 540256 | Lassa virus pseudotype entry inhibition, cell reporter | Potency, µM (highest dose often 37.9 µM), inactives show at the highest dose activity change, negative = inhibition, actives largely listed as inhibitors; calls by dose curve; tested in HEK293 cells; also: potency is read from the fitted curve at half-maximal effect; nearly all actives have a fitted effect of over 50% in size
# HCV inhibitor: HCV inhibition; Huh7.5.1 HCVcc-Cre infection, luciferase reporter, 44 h; Potency, µM (series often up to 41.8 µM), for the others: top-dose activity change, negative = inhibition, usual class: inhibitors; hit rate 3.4% among 340,000; AID 651820; active = well fitted inhibition curve with a large enough effect; inconclusive = small, poorly fitted or top-dose-only effect, or another doubt; inactive = no such curve, though single readings can be large or run the other way; also: potency is read from the fitted curve at half-maximal effect
#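 Luciferase read-out (15 sec integration) after a 15 min room-temperature substrate step quantifies HCVcc-Cre infection. Cells, 1,000 per well, had compound added 4 h post-plating, then virus at ~0.5 moi, and were cultured 44 h.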
# VACV mCherry inh: vaccinia inhibition (mCherry reporter) | Vaccinia virus mCherry reporter infection, fluorescence | Potency, µM (titrated, usually from 36.5 µM), inactives show at the top dose activity change, negative = inhibition, usual class: inhibitors | hit rate 0.63% among 310,000; calls by dose curve; tested in A549 cells; also: potency is read from the fitted curve at half-maximal effect; nearly all actives have a fitted effect of over 35% in size
# Vaccinia Venus: vaccinia inhibition (Venus reporter) | Vaccinia virus Venus reporter expression, fluorescence | AID 720580 | hit rate 0.46% among 330,000 | Potency, µM (series often up to 36.5 µM), for the others: top-dose activity change, negative = inhibition, most hits filed as inhibitors; calls by dose curve; tested in A549 cells; also: potency is read from the fitted curve at half-maximal effect; nearly all actives have a fitted effect of over 30% in size
# MARV entry inh: inhibitors of Marburg virus binding or cell entry | Marburg virus pseudotyped entry inhibition, cell reporter | Potency, µM (doses to about 37.8 µM), without a hit: top-dose activity change, negative = inhibition, hits mostly inhibitors | hit rate 1.8% among 300,000 | AID 540276; calls by dose curve; tested in HEK293 cells; also: potency is read from the fitted curve at half-maximal effect
# HCMV antiviral: inhibitors of human cytomegalovirus; HFF cells, HCMV-luciferase reporter, 72 h; stronger effect = lower value; activity change, negative = inhibition, % at 57.5 µM; hit rate 4.5% among 410,000; in the data active = activity change below about -60%; inconclusive = no clear call, values can overlap the other calls; inactive = above about -39%
#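 Two compound doses tested in HFFs infected with HCMV-luciferase, MOI 1 PFU/cell, 72 h at 37C. Lysate luminescence read with OneGlo; data normalized against buffer-only and 10uM Salinomycin inhibitor controls.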
# An asterisk follows results filed as active; i = inactive; ? = inconclusive; . = no result shown; [ ] = remark or other dose. Most compounds without a hit are left out; they make up all but 7.8% or so of the library. % is scaled to controls: 0 for no effect and ±100 for the full control effect.
SMILES,Lassa entry inh,HCV inhibitor,VACV mCherry inh,Vaccinia Venus,MARV entry inh,HCMV antiviral
CC(=O)Nc1ccc(NC2=Nc3ccccc3N3C2=Nc2c(c(C)nn2-c2ccccc2)C3c2ccccc2)cc1 (stereo not drawn),?,1%,?,?,?,-99*
O=[N+]([O-])c1ccc2nc(C3CCCCC3)[nH]c2c1,1%,?,-21%,-10%,?,26
CCOc1ccccc1CNC(=O)C1CCN(c2nnc(C)c3c(C)n(-c4ccc(C)cc4)nc23)CC1,-9%[46.1 µM],11µM*,11µM*,11µM*,.,-86*
COc1ccc(C(=O)c2ccccc2)c2c(O)ccc(C(=O)c3ccccc3)c12,?,2.5µM*,.,?,14µM*,-79*
CN(Cc1ccc(F)cc1)C(=O)c1cccc(S(=O)(=O)N2CCN(c3ccc(F)cc3)CC2)c1,?,10µM*,?,-28%,?,-38
CCN=C1S/C(=C\c2cn(C(C)=O)nc2-c2ccccc2)C(=O)N1CC,?,10µM*,.,.,?,20
O=C(N/N=C/c1cc2c(cc1Br)OCO2)c1c[nH]c2ccccc12,.,22µM*,.,.,.,-19
O=C1c2ccccc2C(=O)c2cc(N3CCCCC3)ccc21,3.2µM*,?,-14%,88%,4µM*,-18
Cc1ccc(-n2c(C)nc3c(cnn3-c3ccc(F)cc3)c2=O)cc1C,-14%,5%,-6%,8%,5%,-23
CCn1c(=S)sc2c(=O)n(-c3ccccc3)c(SC)nc21,-3%,?,.,.,-13%,-61*
S=C(NCc1ccccc1)NNc1nc2ccccc2[nH]1,?,-3%,-16%,-20%,?,-70*
COc1cc(OC)c(NS(=O)(=O)c2cc3c(cc2C)N(C(C)=O)CCO3)cc1Cl,?,.,-14%,-6%,.,-8
COCCNC(=O)c1cc(-c2ccccc2)n(CC2CC(c3ccc(OC)cc3)=NO2)n1 (stereo not drawn),.,13%,16%,-9%,.,-8
O=C(N/N=C/c1ccccc1O)c1ccc2c(c1)OCO2,?,5.6µM*,?,?,5µM*,-92*
CN1C[C@H](C(=O)N[C@]2(C)O[C@@]3(O)[C@@H]4CCCN4C(=O)[C@H](Cc4ccccc4)N3C2=O)CC2c3cccc4[nH]cc(c34)C[C@H]21 (stereo partly drawn),.,14%,-5%,-8%,.,-19
Cc1ccc(-c2nc3cccnc3o2)cc1NC(=O)COc1ccc(Cl)cc1C,-26%,?,.,.,?,-9
COc1ccc(C(C#N)=Cc2ccccc2OC)cc1,.,.,-14%,-28%,.,-88*
Cc1cc(Cl)n2nc(C)c(-c3ccc(Cl)cc3)c2n1,16µM*,?,?,14µM*,?,-7
CC(C)(C)c1ccc(C(=O)Nc2ccc(CN3CCS(=O)(=O)CC3)cc2)cc1,?,5.6µM*,-25%,-22%,?,-80*
O=[N+]([O-])c1ccc(O)c(/C=N\N=C2c3ccccc3-c3ccccc32)c1,?,?,-19%,-14%,14µM*,-89*
CN1CCCC(CN2c3ccccc3Sc3ccccc32)C1 (stereo not drawn),.,?,-29%,-27%,.,22
CCC(=O)Nc1nonc1-c1nc2ccccc2n1Cc1cccc2ccccc12,?,?,?,?,?,-104*
O=C(CN1C(=O)S/C(=C\c2ccccc2F)C1=O)NC1C=CS(=O)(=O)C1 (stereo not drawn),.,1%,.,.,.,-63*
O=C1CC(N2CCN(c3ccc(F)cc3)CC2)C(=O)N1Cc1cccs1 (stereo not drawn),2%,-4%,.,-15%,12%,3
CCOc1ccc(C(=O)NCCn2cc(SCC(=O)Nc3ccc4c(c3)OCCO4)c3ccccc32)cc1,?,.,-27%,-20%,-28%[46.1 µM],-9
SMILES,Lassa entry inh,HCV inhibitor,VACV mCherry inh,Vaccinia Venus,MARV entry inh,HCMV antiviral
CCN(CCCNC(=O)CN1N=C(c2ccccc2)CCC1=O)c1ccccc1,-4%[46.1 µM],.,-4%,-17%,.,-24
CCOC(=O)N1CCN(C(=O)c2ccc3nc4ccc(Cl)cc4c(=O)n3c2)CC1,?,-25%,.,.,?,-97*
CC(O)COCC1OC2OC3C(COCC(C)O)OC(OC4C(COCC(C)O)OC(OC5C(COCC(C)O)OC(OC6C(COCC(C)O)OC(OC7C(COCC(C)O)OC(OC8C(COCC(C)O)OC(OC1C(OCC(C)O)C2OCC(C)O)C(OCC(C)O)C8OCC(C)O)C(OCC(C)O)C7OCC(C)O)C(OCC(C)O)C6OCC(C)O)C(OCC(C)O)C5OCC(C)O)C(OCC(C)O)C4OCC(C)O)C(OCC(C)O)C3OCC(C)O (stereo not drawn),.,.,-13%,-15%,.,.
CC(=O)c1cccc(NC(=O)c2cccc(S(=O)(=O)N3CCOCC3)c2)c1,-10%,-15%,-11%,-11%,6%[46.1 µM],27
CCOC(=O)c1ccc(-c2ccc(/C=N/NC(=O)CN(c3ccccc3Br)S(C)(=O)=O)o2)cc1,14%,11µM*,i,-7%,?,10
COc1ccc(CCNC(=O)c2nc(SCc3ccc(C)cc3)ncc2Cl)cc1OC,-27%[46.1 µM],.,-19%,-11%,-10%[46.1 µM],-37
Brc1ccc(CSc2nccn2-c2ccccc2)cc1,-23%,-3%,.,?,?,-73*
CC(C)(C)OC(=O)N(CCc1ccccc1)Cc1ccccc1OCc1ccc(NC(=O)C2CCCC2)cc1,.,10%[8.37 µM],2%,-4%,.,-15
COc1cc(-c2nnc3sc(C4CCCCC4)nn23)cc(OC)c1OC,?,?,?,5.6µM*,?,.
CCCCc1ccc(NC(=O)c2ccc(N(C)S(C)(=O)=O)cc2)cc1,-19%,?,-10%,-23%,?,-81*
Nc1ccccc1C(=O)OCCOc1ccccc1,?,5%,.,-21%,10µM*,8
Cc1ccc(NC(=O)Cn2c(=O)n(Cc3ccc4c(c3)OCO4)c(=O)c3ccc(C(=O)NC4CCCCC4)cc32)c(C)c1,20%[46.1 µM],.,10%,8%,-15%[46.1 µM],12
COC(=O)c1cc(OC)c(OC)cc1NC(=O)c1ccco1,-5%,6.3µM*,.,-18%,-25%,-10
C/C(CC(=O)N1CCN(C=O)CC1)=N\NC(=O)c1cc2ccccc2cc1O,-17%,12%,i,-3%,?,-64*
COc1ccc(-n2c(-c3ccc(Cl)cc3)c[n+]3c2CCc2ccccc2-3)cc1,?,-4%,-22%,-13%,11µM*,-99*
CCOC(=O)C1=C(COC(=O)/C=C/c2cccc(OC)c2)NC(=O)NC1C (stereo not drawn),-21%,.,-1%,-11%,-11%,33
COc1cccc(N2C(=O)CSC23C(=O)N(CC(=O)NCc2ccc(C)cc2)c2ccccc23)c1 (stereo not drawn),4%[46.1 µM],.,9%,1%,.,-2
CCOc1ccc(-c2cc(C(=O)NCCCn3ccnc3)c3cc(Br)ccc3n2)cc1,?,10µM*,?,?,?,-77*
Cc1nc2c([nH]c3ccc(Br)cc32)s1,19%[14.3 µM],10µM*,-13%,-7%,11%,?
Nc1ccc(Nc2nc(-c3ccncc3)cs2)cc1,?,7.9µM*,-21%,-12%,?,-99*
O=C(Nc1ccc(N2CCCCCC2)cc1)c1ccccc1Cl,-25%[46.1 µM],?,?,-10%,?,58
COc1ccc(S(=O)(=O)N2CCCCC2)cc1-n1cnnn1,0%,18%,6%,1%,?,-11
